Data on 40 compounds can be found in PubChem BioAssay (Tox21).

Inconclusive results are not listed. A call without a number means that no potency is given here. Active and inactive are the calls of the source. Calls come from the whole dose curve.
Potency is the fitted concentration of half-maximal effect.

Beta-2 adrenergic receptor (Homo sapiens), sequence (P07550 whole entry, looked up): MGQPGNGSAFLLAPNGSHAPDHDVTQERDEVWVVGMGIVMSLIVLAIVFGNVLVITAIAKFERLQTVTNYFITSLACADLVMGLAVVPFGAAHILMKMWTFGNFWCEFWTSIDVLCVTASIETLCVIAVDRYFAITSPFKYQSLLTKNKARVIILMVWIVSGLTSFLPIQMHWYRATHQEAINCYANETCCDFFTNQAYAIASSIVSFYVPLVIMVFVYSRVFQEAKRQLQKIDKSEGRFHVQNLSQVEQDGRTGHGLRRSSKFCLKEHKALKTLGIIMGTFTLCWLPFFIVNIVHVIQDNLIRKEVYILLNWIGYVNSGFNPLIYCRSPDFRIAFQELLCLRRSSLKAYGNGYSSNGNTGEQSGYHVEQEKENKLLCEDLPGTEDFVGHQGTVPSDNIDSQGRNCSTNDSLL

The target in this test is Beta-2 adrenergic receptor (Homo sapiens) (UniProt P07550). The test is described as follows: Adrenergic beta2 receptor (ADRB2) small molecule antagonists, cell-based qHTS assay (AID 1963592). Note: nearly all actives have a fitted effect of over 50% in size. The settings on record: CHO-ADRB2 cells, isoproterenol-stimulated cAMP HTRF ratio, 0.5 h; series mostly up to 92.4 µM; activity change, negative = inhibition: at the top concentration. From the text:
U.S. Tox21 Program National Center for Advancing Translational Sciences [NCATS] Division of Preclinical Innovation [DPI] U.S. Environmental Protection Agency [EPA] National Institutes of Environmental Health Sciences [NIEHS] National Toxicology Program [NTP] U.S. Food and Drug Administration [FDA] Tox21 Assay Overview: Beta adrenergic receptors (Beta-ARs) belong to the G-protein coupled receptor (GPCR) superfamily, includes three subtypes - beta1, beta2, and beta3. Beta1-AR is the predominant receptor subtype expressed in the heart, and beta2-AR is expressed in the kidney, lung, blood vessel and in the heart, and beta3 is found in the adipocytes. Beta1 and 2 ARs couple to Gs protein and elevate cyclic adenosine mono phosphate (cAMP), which activates protein kinase A and leads to the downstream signaling responsible for the physiological actions. Beta-AR agonists or antagonists are the most prescribed therapeutic agents for heart failure and asthma, and these were one of the first target receptors for the rational drug design. Tox21 10K compound library was screened using the cAMP-Gs dynamic assay (Cisbio Bioassays, Shelton, CT) to identify agonists/antagonists of the Gs-coupled human adrenergic, beta2 receptor (ADRB2) in the CHO-ADRB2 cell line (Codex BioSolutions, Inc. Gaithersburg, MD), which stably over-expresses ADRB2. The principle of cAMP-Gs dynamic assay is based on HTRF technology, which facilitates the fluorescence resonance energy transfer (FRET) between donor Europium cryptate and acceptor d2-labeled cAMP. The cAMP generated within cells competes with the red acceptor, d2-labled cAMP, for binding to the monoclonal anti-cAMP-cryptate (Europium donor). An increase in intracellular cAMP leads to the disruption of FRET signal, and the signal is inversely proportional to the cAMP concentration. Propranolol HCl (Sigma-Aldrich, St. Louis, MO) was used as a positive control in the screening.
Tox21 Assay Protocol Summary: CHO-ADRB2 cells were dispensed at 1,000/well in 4uL assay medium into white/solid 1536-well plates (Greiner Bio-One North America Inc., Monroe, NC) using a Multidrop Combi dispenser (ThermoFisher Scientific, Waltham, MA). The assay plates were incubated at 37C and 5% CO2 for an overnight (18-20hr). Then positive control and test compounds dissolved in DMSO were transferred to the assay plates at 23nL using a Pintool station (Wako, San Diego, CA). Following the compound and positive control transfer, 1uL agonist-stimulation mix containing 1nM Isoproterenol HCl, 100uM IBMX and 25uM Ro-20-1724 was added to each well of the assay plates using BioRAPTR Flying Reagent Dispenser (FRD, Beckman Coulter, Brea, CA). The assay plates were incubated at room temperature for 0.5hr. Then 2.5ul each d2-labled cAMP and anti-cAMP-cryptate solutions were added separately to each well of the assay plates using an FRD and the assay plates were incubated at room temperature for 1hr. The fluorescence signal was measured at two different wavelengths (665nm and 615nm) using an Envision plate reader (Perkin Elmer, Shelton, CT). Data were expressed as the ratio of 665 nm/615 nm.
Turning to `Nc1ccccc1`, the Potency entry is “inactive”.

Regarding `CCCCCCCCOC(=O)c1ccccc1C(=O)OCCCCCCCC`, the Potency entry was “inactive”.

Consider `OCC(Br)CBr` (stereo not given), for which the “activity change, negative = inhibition” value was 0.811% (inactive).

As to `CC[N+](CC)(CC)CC`, the Potency result is “inactive”.

On to `CC(C#N)CCC#N` (stereo not given), for which the Potency entry was “inactive”.

For `CNC(=O)O/N=C/C(C)(C)S(C)=O` (stereo not given), the Potency entry is “inactive”.

For the compound `NC(=O)CCl`, the “activity change, negative = inhibition” value was 2.11% (inactive).

Consider `N#Cc1ccncc1`, for which the “activity change, negative = inhibition” value was -1.56% (inactive).

On to `CN(C)C(=O)Nc1ccc(Cl)cc1`, for which the Potency result is “inactive”.

Consider `Nc1ccncc1`, for which the Potency entry is “inactive”.

With `CCC1(c2ccc(N)cc2)CCC(=O)NC1=O` (stereo not given), the Potency entry is “inactive”.

As to `CC(C)(O)C#N`, the Potency entry was “inactive”.

Regarding `Cc1cc(Cl)ccc1OCCCC(=O)O`, the Potency result was “inactive”.

Take `O=C(CCN1CC1)OCC(CO)(COC(=O)CCN1CC1)COC(=O)CCN1CC1`: the “activity change, negative = inhibition” value was 2.6% (inactive).

Turning to `CCCCCCCCCCCCCCn1cc[n+](C)c1`, the Potency entry was “inactive”.

Take `CC1CN1` (stereo not given): the “activity change, negative = inhibition” value is -13.6% (inactive).

Take `BrCCc1ccccc1`: the “activity change, negative = inhibition” value was -4.96% (inactive).

On to `CCOP(=S)(OCC)Oc1cnc2ccccc2n1`, for which the “activity change, negative = inhibition” value was 1.08% (inactive).

With `C=CCCC#N`, the “activity change, negative = inhibition” value is 6.81% (inactive).

Turning to `ClCCN1CCOCC1`, the “activity change, negative = inhibition” value was -10.3% (inactive).

As for `NC(=O)CN1CCCC1=O`, the Potency entry is “inactive”.

As to `OC(c1ccc(Cl)cc1)(c1cncnc1)c1ccccc1Cl` (stereo not given), the Potency is 69.8 µM (active).

`c1ccc(C2CO2)cc1` (stereo not given): the “activity change, negative = inhibition” value is -3.02% (inactive).

For the compound `O=C(Cl)/C=C/C(=O)Cl`, the “activity change, negative = inhibition” value was -11.8% (inactive).

In the case of `CCCCCCCCCCCCCCCl`, the “activity change, negative = inhibition” value was 2.56% (inactive).

As to `C=CC(=O)NC(C)(C)CC(C)=O`, the “activity change, negative = inhibition” value was -2.26% (inactive).

`C[N+](C)(C)CC(=O)[O-]`: the Potency entry was “inactive”.

Consider `CCCCOCCOC(C)=O`, for which the Potency entry is “inactive”.

As for `CCOP(=S)(OCC)Oc1cc(C)nc(C(C)C)n1`, the Potency result is “inactive”.

For the compound `COc1ccccc1OC`, the “activity change, negative = inhibition” value was -9.39% (inactive).

On to `C#CCOS(=O)OC1CCCCC1Oc1ccc(C(C)(C)C)cc1` (stereo not given), for which the Potency result was “inactive”.

In the case of `C1CCC2CCCCC2C1` (stereo not given), the “activity change, negative = inhibition” value is 0.341% (inactive).

On to `CC(C)(Cl)Cl`, for which the Potency result is “inactive”.

`CN(C)C(=S)S`: the Potency entry was “inactive”.

For `C[C@]12CC[C@H](O)CC1=CC[C@@H]1[C@@H]2CC[C@]2(C)C(=O)CC[C@@H]12`, the Potency entry was “inactive”.

For the compound `CCC(C)n1c(=O)[nH]c(C)c(Br)c1=O` (stereo not given), the “activity change, negative = inhibition” value was 0.114% (inactive).

Consider `O=C(O)COc1ccc(Cl)cc1Cl`, for which the Potency entry is “inactive”.

Take `CC(C)c1cccc(C(C)C)c1O`: the Potency entry is “inactive”.

For `C[C@]12CCC(=O)C=C1CC[C@@H]1[C@@H]2CC[C@@]2(C)[C@H]1CC[C@]2(C)O`, the Potency result was “inactive”.

`CCC(C)C(C)(COC(N)=O)COC(N)=O` (stereo not given): the “activity change, negative = inhibition” value was 5.73% [at 42.5 µM] (inactive).
